Reference: PubChem BioAssay (NCI)
The panel holds about 79,000 compounds, 15% with a hit somewhere; the sample as a whole holds those more often. Activity calls are given as the source filed them. Rule as the data show it: active = growth inhibition above about 70%; inactive = the rest.

Assay: NCI Yeast Anticancer Drug Screen. Data for the mec2-1 strain (AID 157)
Settings: S. cerevisiae mec2-1 strain, stronger effect = higher value
Protocol: Growth inhibition of yeast strains with defined genetic alterations is measured as a screen for potential anti-cancer activity. Selected strains with alterations in DNA damage repair or cell cycle control were exposed to compounds and growth inhibition was measured relative to vehicle treated controls. The strain used in this assay is mec2-1

[1] = at 5.0 µM (retest, dose inferred, filed as 0.5)
[2] = at 50.0 µM (retest, dose inferred, filed as 5.0)

Compound | growth inhibition [1] | growth inhibition [2] | growth inhibition (at 50.0 µM)
CCCCCC(Oc1ccc(Cl)cc1)C(=O)O (configuration not stated) | 2% (inactive) | 83% (active) | 58.5% (inactive)
O=C(c1ccccc1)C(Br)CCCC(Br)C(=O)c1ccccc1 (configuration not stated) | 16% (inactive) | 51% (inactive) | 96.3% (active)
CC(C(=O)NN)C(O)C(C)(C)O (configuration not stated) | -5% (inactive) | -10% (inactive) | 3.8% (inactive)
Cc1cccc2ccc3cc(CC(=O)O)c4cccc(C)c4c3c12 | 33% (inactive) | 99% (active) | 99.8% (active)
CCCCCCCCCCCCCCCCC/C=N\NC(=O)CCCC(=O)N/N=C/CCCCCCCCCCCCCCCCC | -4% (inactive) | -2% (inactive) | 99.1% (active)
CCCCSc1nc2c([nH]1)c(=S)n(C)c(=S)n2C | 20% (inactive) | 91% (active) | 82% (active)
CC1(C)c2ccccc2Cc2cc3ccccc3nc21 | -4% (inactive) | 99% (active) | 93% (active)
c1ccc(-c2cc(CN3CCOCC3)c(-c3ccccc3)o2)cc1 | -6% (inactive) | 99% (active) | 51.9% (inactive)
COc1ccccc1/C=C1\NC(=S)N(/C=C2\C(=O)Oc3ccccc3C2=O)C1=O | -7% (inactive) | 25% (inactive) | 29.9% (inactive)
COC(=O)CSc1nc2[nH]c(SC)c(C(N)=O)c2c(=O)n1-c1ccccc1 | -2% (inactive) | -22% (inactive) | 29.4% (inactive)
CCCN(CCC)C(=S)N/N=C/c1cccc(C)n1 | -33% (inactive) | 99% (active) | 93.2% (active)
CCOc1nc(N)nc(C)c1N=Nc1ccc(Br)cc1 | 0% (inactive) | 32% (inactive) | 2.6% (inactive)
C=CC1(NC(=O)c2ccccc2)CCC(C(C)(C)C)CC1 (configuration not stated) | -5% (inactive) | 89% (active) | -0.2% (inactive)
COc1ccc2c(c1)[n+]([O-])c(-c1ccc(Cl)c(Cl)c1)c(N)[n+]2[O-] | 26% (inactive) | 99% (active) | 99.5% (active)
